In the supplement of paper PMC3334620:
Whole data set: some 33,000 sequences, median “E-score (-0.5 to 0.5)” near -0.021, cut for the highest 2% near 0.32. The entries come from a sample that favours the highest values as a whole.

target: T1, Zap1 (UniProt P47043); assay: PBM E-score (8-mer binding enrichment) (E-score (-0.5 to 0.5)); higher = stronger / more preferred TF binding; conditions: protein concentration: 200 nM; construct: GST-full length
T1 sequence: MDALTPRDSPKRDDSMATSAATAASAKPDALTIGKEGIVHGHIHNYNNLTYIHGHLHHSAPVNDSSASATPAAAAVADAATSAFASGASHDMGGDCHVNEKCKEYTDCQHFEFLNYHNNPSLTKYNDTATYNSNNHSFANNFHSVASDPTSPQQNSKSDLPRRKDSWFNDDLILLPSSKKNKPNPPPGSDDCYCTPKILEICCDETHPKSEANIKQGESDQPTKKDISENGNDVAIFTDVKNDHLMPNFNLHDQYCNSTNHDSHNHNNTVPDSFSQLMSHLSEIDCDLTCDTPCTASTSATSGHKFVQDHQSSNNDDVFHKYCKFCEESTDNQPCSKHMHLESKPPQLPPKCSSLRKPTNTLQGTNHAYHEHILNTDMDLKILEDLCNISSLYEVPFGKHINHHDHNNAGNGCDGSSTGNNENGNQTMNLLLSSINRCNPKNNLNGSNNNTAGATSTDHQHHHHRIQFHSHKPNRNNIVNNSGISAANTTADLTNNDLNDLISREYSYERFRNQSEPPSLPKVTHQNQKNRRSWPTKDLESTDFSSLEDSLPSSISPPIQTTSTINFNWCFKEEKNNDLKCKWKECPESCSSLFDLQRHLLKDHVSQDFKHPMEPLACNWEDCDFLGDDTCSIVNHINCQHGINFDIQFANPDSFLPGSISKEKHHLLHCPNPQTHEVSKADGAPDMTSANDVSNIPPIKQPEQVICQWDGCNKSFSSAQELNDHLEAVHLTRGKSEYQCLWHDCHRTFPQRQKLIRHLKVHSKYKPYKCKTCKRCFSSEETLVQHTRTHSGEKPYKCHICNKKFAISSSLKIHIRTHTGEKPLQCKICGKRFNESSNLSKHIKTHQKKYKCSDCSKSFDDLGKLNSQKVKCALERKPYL
Procedure: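 Universal 'all 10-mer' protein binding microarrays (Agilent AMADID 015681) probed with GST-tagged S. cerevisiae TFs (full-length or DBD) made by in vitro transcription/translation (PURExpress), about 100-200 nM. Bound TF was detected with fluorescent anti-GST. Each ungapped 8-mer (which stands for itself and its reverse complement) is scored by the PBM enrichment score (E-score), a modified Wilcoxon-Mann-Whitney statistic from -0.5 to +0.5, computed with the Universal PBM Analysis Suite. Scale: above 0.35 generally sequence-specific binding.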

Row | Sequence | PBM E-score
1 | AAAAACTT | 0.0552
2 | GGAGGTAA | 0.289
3 | ACATACGA | 0.0717
4 | CGCTACGA | -0.0679
5 | CCTATAGG | 0.346
6 | ACAACCGT | 0.0867
7 | CGGTTAGC | 0.151
8 | GCTCTCTA | -0.246
9 | CTGGTTTC | 0.124
10 | TCCCTAAA | -0.0128
11 | GAGGTAAC | 0.365
12 | AGGGTATG | 0.395
13 | GAGGGTCC | 0.134
14 | CTGGTTAC | 0.412
15 | ACCAGGGT | 0.358
16 | AGGTTACA | 0.453
17 | GGTGTCAC | 0.0261
18 | GATTCTAA | -0.0858
19 | AGAGTAAC | 0.108
20 | ACATTTGC | -0.00108
21 | GACCTCTA | 0.318
22 | CGAATGAG | -0.106

Row | Sequence | PBM E-score
23 | ATAACATA | 0.146
24 | GCATCCAA | -0.203
25 | CTTATATA | 0.27
26 | TAAGCGCA | -0.0722
27 | TAAGGGCA | -0.0345
28 | CAACCTTA | 0.286
29 | CCCACCCG | 0.324
30 | CACCTTAA | 0.207
31 | CGGTCACG | 0.203
32 | CCAGGGCG | -0.178
33 | ACTTCAAA | -0.13
34 | CAAGGAGC | -0.24
35 | CATGCTGG | -0.0654
36 | ACGTGTAT | -0.152
37 | ACCCTAGT | 0.411
38 | AGACCTCA | 0.0826
39 | ACCCTCGA | 0.143
40 | GAGTTACC | 0.3
41 | AACCACTC | 0.289
42 | GGGGGGTA | -0.0438
43 | AAACAGGT | 0.135
44 | GGCGGTAA | 0.125

Row | Sequence | PBM E-score
45 | AACTACCG | 0.179
46 | CCACATCG | 0.0835
47 | CTCGCGAC | 0.0966
48 | CCCTAAGA | 0.263
49 | CGGGTACA | 0.122
50 | CGGGTACG | 0.0198
51 | GCGATGGA | 0.0884
52 | CGCCACTA | -0.111
53 | GTACCCAA | 0.234
54 | ACCGGTTG | 0.119
55 | AAGACCCA | 0.142
56 | ACGGTACG | 0.0714
57 | GTGGTAAA | -0.0285
58 | ACCCCTCT | 0.174
59 | GTATCCAA | 0.0926
60 | ATACCCTG | 0.306
61 | CACCAAAA | 0.235
62 | TAGATATA | 0.172
63 | CGTGGTTA | 0.348
64 | GGGTACTA | 0.335
65 | CCCTTGAA | 0.102
66 | GAATGACC | 0.338

Row | Sequence | PBM E-score
67 | AGCGTCTA | -0.214
68 | CCAAAAGG | 0.337
69 | CTTGAGCC | -0.111
70 | GGGTACCA | 0.4
71 | TTAATGAA | 0.187
72 | ACGTAAGC | -0.186
73 | CCAACTAC | 0.0442
74 | CTATATAA | 0.24
75 | AAGGTATC | 0.255
76 | AGTGGTTA | 0.434
77 | CTTAGACC | -0.0476
78 | CGAATCGA | 0.00445
79 | ACCCTGTA | 0.353
80 | AAGTTGAT | -0.14
81 | CCCCCTAC | -0.32
82 | GAACCCAA | 0.152
83 | AGGTCTCC | 0.00142
84 | GGGGGTCA | -0.132
85 | ATTGGTTG | 0.186
86 | AACTGTTC | -0.0321
87 | AAAGGGTT | 0.396
